Among all 310,000 compounds or so, about 14,000 (4.5%) showed an effect of 50% or more. Effects have a minus sign here. This is one part of a sample in which strong results are shown more often than they occur.
biological target: human ether-à-go-go-related gene (hERG) potassium channel (human, UniProt Q12809); test: primary screen, population patch clamp on CHO cells stably expressing hERG; higher = less effect of the substance
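Further: peak tail current of the secondary pulse compared with the same well before compound.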

human ether-à-go-go-related gene (hERG) potassium channel, sequence (Q12809 whole entry, looked up): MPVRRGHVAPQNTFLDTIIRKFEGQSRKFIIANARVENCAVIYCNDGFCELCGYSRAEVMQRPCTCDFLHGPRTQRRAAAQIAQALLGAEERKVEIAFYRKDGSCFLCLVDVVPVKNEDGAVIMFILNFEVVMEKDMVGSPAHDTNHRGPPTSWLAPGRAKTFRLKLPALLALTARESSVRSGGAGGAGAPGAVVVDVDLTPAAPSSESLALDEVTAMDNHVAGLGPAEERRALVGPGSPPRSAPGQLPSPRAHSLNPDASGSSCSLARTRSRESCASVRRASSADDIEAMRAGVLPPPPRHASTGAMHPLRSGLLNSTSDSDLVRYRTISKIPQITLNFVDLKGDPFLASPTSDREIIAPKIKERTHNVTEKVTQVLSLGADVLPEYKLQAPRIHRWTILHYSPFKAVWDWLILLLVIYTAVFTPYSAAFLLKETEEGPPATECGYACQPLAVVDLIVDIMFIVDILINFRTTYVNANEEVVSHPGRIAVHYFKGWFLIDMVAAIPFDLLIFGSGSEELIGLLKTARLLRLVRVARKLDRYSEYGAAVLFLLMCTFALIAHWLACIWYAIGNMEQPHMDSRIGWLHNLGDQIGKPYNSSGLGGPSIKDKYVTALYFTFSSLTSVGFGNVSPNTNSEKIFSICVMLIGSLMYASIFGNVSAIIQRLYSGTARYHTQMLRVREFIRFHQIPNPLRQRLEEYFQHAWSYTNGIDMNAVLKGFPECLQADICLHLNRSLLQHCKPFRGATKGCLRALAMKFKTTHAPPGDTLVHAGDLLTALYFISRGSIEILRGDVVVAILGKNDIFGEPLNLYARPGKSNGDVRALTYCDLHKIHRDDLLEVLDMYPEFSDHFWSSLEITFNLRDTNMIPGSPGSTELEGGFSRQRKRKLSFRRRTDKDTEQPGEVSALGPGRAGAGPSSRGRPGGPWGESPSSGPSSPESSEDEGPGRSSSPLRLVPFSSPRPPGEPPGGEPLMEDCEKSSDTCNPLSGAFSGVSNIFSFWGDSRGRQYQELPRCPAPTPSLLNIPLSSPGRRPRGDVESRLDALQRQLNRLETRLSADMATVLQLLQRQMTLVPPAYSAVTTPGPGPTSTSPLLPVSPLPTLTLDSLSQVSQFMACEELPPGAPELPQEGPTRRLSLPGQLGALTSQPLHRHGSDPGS

Row | Compound | hERG current change (%, negative = inhibition) at 10uM [%]
1 | COc1ccc(-c2noc(-c3ccoc3C)n2)cc1 | 39.5
2 | Cc1cc2cc3c(cc2nc1SCc1ccccn1)OCCO3 | 5.43
3 | COc1ccc(C)c2sc(N(CCN(C)C)C(=O)c3cccc(N4C(=O)CCC4=O)c3)nc12.Cl | -57.9
4 | Cc1ccc(-c2nc(N(C)C3CCN(C)CC3)c3ccccc3n2)cc1 | -24.4
5 | Cc1cc(NN)nc(Cc2ccccc2)n1 | 10.2
6 | Cc1cc(C)cc(C(=O)OCC(=O)Nc2ncccn2)c1 | -0.75
7 | CCOc1ccccc1CN1C(=O)NC2(CCCCCC2)C1=O | 9.32
8 | c1ccc2c(Nc3ccc(N4CCOCC4)cc3)nc(N3CCOCC3)nc2c1 | -48.5
9 | Cc1ccc2[nH]c(=O)c(CN(CCO)C(=O)NCc3ccccc3)cc2c1 | 7.55
10 | O=C(C1CC1)N1CCN(Cc2ccccc2)CC1 | -32.1
11 | CCN(Cc1ccncc1)C(=O)c1ccc(C)o1 | -0.494
12 | O=C(Cn1cc2c(n1)CCCC2)N1CCCC1 | 5.98
13 | CCOC(=O)c1cc2c(=O)n3ccccc3nc2n(C(C)C)c1=NC(=O)c1c(-c2c(F)cccc2Cl)noc1C | 2.48
14 | Cc1ccc(S(=O)(=O)NC(C)C(c2cccs2)N2CCN(C)CC2)cc1 (stereo not drawn) | -18
15 | c1ccc(CN2CCC(N3CCN(Cc4ccc5c(c4)OCO5)CC3)CC2)cc1 | -39.8
16 | CCNc1nc(NCC)nc(OCCOC(=O)Nc2ccccc2)n1 | -0.811
17 | CN1/C(=C\C(=O)CSc2nnc(N)s2)C(C)(C)c2ccccc21 | 0.532
18 | COc1ccc(CNC(=O)CN(Cc2ccc(OC)cc2)C(=O)c2csnn2)cc1 | -57.5
19 | Cn1c(N2CCOCC2)cc(=O)n(C)c1=O | -18.2
20 | COc1ccc(/C=C/C(=O)OCC(=O)c2ccc3c(c2)NC(=O)CO3)c(OC)c1 | 1.6
21 | CC(C)(C)n1cnc2cc(NC(=O)c3ccc(Cl)cc3)ccc21 | -59.1

Row | Compound | hERG current change (%, negative = inhibition) at 10uM [%]
22 | COc1ccccc1C(=O)COC(=O)CNC(=O)c1ccc(Br)o1 | -50.7
23 | COC(=O)C(Cc1ccccc1)OS(N)(=O)=O (stereo not drawn) | 16.1
24 | COc1ccc2c(c1)C=C(CN1CCN(C3CCCC3)C(CCO)C1)CO2 (stereo not drawn) | -68.2
25 | CCCCOc1ccc(N2CC(C(=O)NCc3ccco3)CC2=O)cc1 (stereo not drawn) | -14.5
26 | CN(Cc1cnccn1)C(=O)C1CCC(=O)N(CCc2ccccc2)C1 (stereo not drawn) | 19.7
27 | COc1cc(NC(=O)Nc2ccccc2OC)c(OC)cc1NC(=O)CN1CCCCC1 | 1.04
28 | C#CCOc1ccc(/C=C2\SC(=S)N(Cc3cccnc3)C2=O)cc1 | 15.9
29 | Cc1c(C(C)NC(=O)c2cc(COc3cccc4cnccc34)on2)cnn1C (stereo not drawn) | -55.6
30 | Cc1cccc(NC(=S)NCCc2c[nH]c3ccccc23)c1 | -4.25
31 | Cc1ccc(NC(=O)CSc2nc(=O)n(CCN3CCOCC3)c3c2CCCC3)cc1 | -27.5
32 | O=C(NC(=S)NC1CCCCC1)c1ccccc1 | 1.5
33 | CCC(C)N(C)C1CCN(C(=S)Nc2cccc(SC)c2)CC1 (stereo not drawn) | -45.8
34 | COc1ccccc1NC(=O)NCC(=O)Nc1c(C)cccc1C | 30.5
35 | C/C(=N\Nc1cc(N2CCOCC2)ncn1)c1cccc([N+](=O)[O-])c1 | 4.5
36 | Cc1cc(OCc2cc(C(=O)NC3CCC3)no2)cc(C)c1Cl | 3.82
37 | COc1cnc(-c2ccccn2)nc1N(C)c1ccccc1 | 14.2
38 | C=CCC1(CC=C)CCCN1Cc1nc(COc2ccccc2)no1 | -11.5
39 | Cc1nc2c(-c3ccccc3)c(C)nn2c(C)c1CCC(=O)N1CCC2(CC1)OCCO2 | -40.5
40 | Cc1cc(C)cc(NC(=O)CSc2nc3c(oc4ccccc43)c(=O)n2-c2ccccc2)c1 | -11.1
41 | CCN(CC(=O)NCc1cccs1)S(=O)(=O)c1ccc(NC(C)=O)cc1 | -7.22
42 | CCS(=O)(=O)N1CCC(C(=O)NCCCN2CCC(Cc3ccccc3)CC2)CC1 | -65.5

Row | Compound | hERG current change (%, negative = inhibition) at 10uM [%]
43 | NNC(=O)c1oc2nc(-c3cccs3)cc(-c3ccco3)c2c1N | -69.8
44 | O=C(c1ccccc1)C1CN(c2ccccc2)CC1c1ccc(Cl)cc1 (stereo not drawn) | 27.1
45 | N=c1c(C(=O)NCc2ccc(F)cc2)cc2c(=O)n3ccccc3nc2n1CCCN1CCOCC1 | -83
46 | COc1ccc(C(=O)C2CCCN(Cc3ccccn3)C2)c(OC)c1 (stereo not drawn) | -55.7
47 | O=[N+]([O-])c1cccc(NNS(=O)(=O)c2ccccc2F)c1 | -29.4
48 | O=C(Nc1nsc(-c2ccccc2)n1)c1ccc(F)cc1 | -24.6
49 | CCN1CCN(c2ccc(N3CCN(C(=O)c4ccc(Br)o4)CC3)nn2)CC1 | -71.5
50 | COc1ccc(/C=N/NC(=O)c2ccccc2)cc1OS(=O)(=O)c1ccccc1 | -3.53
51 | CCOc1ccc(NC(=O)CN(C)C(=O)c2cccnc2Sc2ccccc2Cl)cc1OCC | -8.63
52 | COc1ccc(S(=O)(=O)N2CCCN(CCC(=O)Nc3cccc(C(F)(F)F)c3)CC2)cc1 | -69.6
53 | CCOC(=O)c1ccc(NC(=O)CCc2nc(-c3ccc(Cl)cc3)no2)cc1 | 8.36
54 | O=C(O)c1ccccc1NCCO | 33.8
55 | CC(=O)Nc1cccc(C(=O)Nc2ccc(S(=O)(=O)N3CCCCC3)cc2)c1 | -10.3
56 | COc1ccc(S(=O)(=O)N2Cc3ccccc3CC2C(=O)O)cc1 (stereo not drawn) | -13.1
57 | COc1ccccc1NC(=O)C1CCCN(c2cc(C)nc3ncnn23)C1 (stereo not drawn) | -20.8
58 | COc1ccc(C(=O)Nc2cccc(S(C)(=O)=O)c2)cc1OC | 6.89
59 | COc1cccc(-c2nc(CS(=O)(=O)CC(=O)NCCCN3CCOCC3)c(C)o2)c1 | 7.17
60 | O=C1CCC(=O)N1CC(=O)N1c2ccccc2Sc2ccccc21 | 3.19
61 | Cc1cccc(Nc2nc(N)nc(CSC(=S)N3CCOCC3)n2)c1 | -0.689
62 | CCCn1c2ccccc2c2cnn(CC(=O)NC3CCN(Cc4ccccc4)CC3)c(=O)c21 | -55.1
63 | COc1ccc(NC(=O)CSc2c(C)n[nH]c2C)cc1 | -7.52

Row | Compound | hERG current change (%, negative = inhibition) at 10uM [%]
64 | Cc1nn(C)c(C(=O)N2CCc3ccccc32)c1Cl | 2.37
65 | Cc1cc(C)n(-c2nc(C)nc(N)n2)n1 | 10.3
66 | CN(c1ccc(C(=O)N2CCCCC2)cc1)S(=O)(=O)c1ccccc1 | -10.8
67 | O=C(NNc1nc(-c2ccccc2)c2cc(Br)ccc2n1)c1ccc(S(=O)(=O)N2CCCCC2)cc1 | 8.26
68 | Cn1c(SCC2CCCO2)nnc1-c1ccc([N+](=O)[O-])cc1 (stereo not drawn) | -63.8
69 | CCC(C)N=Cc1c(Nc2ccccc2)nc2c(C)cccn2c1=O (stereo not drawn) | 17.6
70 | CS(=O)(=O)N(Cc1ccc(C(=O)NN=C2CCCCCC2)cc1)c1ccccc1 | -7.08
71 | COc1cccc(C(=O)Nc2ccc(NC(=O)c3ccco3)cn2)c1 | -15.1
72 | COc1cccc(CN(C)CC2CCCN(CCc3ccccc3C)C2)c1 (stereo not drawn) | -109
73 | Cn1nc(C(=O)NC2CCCCC2)c2c1-c1ccccc1S(=O)(=O)C2 | 11.7
74 | CC(C)c1ccc(NC(=O)C2C3C=CC4(O3)C2C(=O)N(CCCN2CCOCC2)C4C(=O)NC2CCCCC2)cc1 (stereo not drawn) | 19.9
75 | Cc1ccc(C(=O)NCCc2nnc3ccc(SCC(=O)N4CCCCC4)nn23)cc1 | 4.02
76 | COC(=O)c1cc(-c2ccc(Cl)cc2Cl)n[nH]1 | 14.1
77 | Cc1ccc(NC(=O)Cn2c(CCC(=O)O)ccc2-c2cccs2)cc1Cl | -75.3
78 | Cc1ccc(-c2nnc(SCC(=O)N/N=C/c3ccccc3C(=O)O)n2C2CCCCC2)cc1 | 11.1
79 | OCC1CCCN(c2ncnc3scc(-c4ccccc4)c23)C1 (stereo not drawn) | 3.73
80 | CSc1ccc(/C=C/C(=O)NC(=O)c2ccccc2O)cc1 | 11.3
81 | COc1ccc(NS(=O)(=O)c2ccc(NC(=O)Cc3cccs3)cc2)cc1 | 12.7
82 | Cc1n[nH]c(C)c1CCCCOc1ccc([N+](=O)[O-])cc1 | -16.4
83 | COc1ccc(-n2ccc3ccccc32)cc1 | 13
84 | COc1ccc(-c2nc(CN3CCN(C(=O)c4ccco4)CC3)c(C)o2)c(OC)c1C | -18

Source: article PMC4336329 (PLoS ONE, 2015)
